Screening data deposited in PubChem by National Center for Advancing Translational Sciences (NCATS).
Pol eta inh-1 – qHTS for Inhibitors of Polymerase Eta. recombinant Pol eta, fluorescent DNA replication assay. Potency, µM (highest dose often 114 µM), without a hit: at the highest dose activity change, negative = inhibition, hits mostly inhibitors. actives 1.2% (n = 390,000). AID 588591, 2011; note: potency is the fitted concentration of half-maximal effect; % is set by controls: 0 for no effect and ±100 for the full control effect
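Pol eta (10 nM) was preincubated with compounds for 15 min at room temperature, after which fluorescent replication substrate (50 nM final) was added to start the reaction. Fluorescence was read kinetically at 0 and 10 min.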
FEN1 inh – qHTS Assay for the Inhibitors of Human Flap endonuclease 1 (FEN1) | Recombinant FEN1 flap cleavage, fluorescence, 15 min | P39748 | actives 0.35% (n = 390,000) | Potency, µM (highest dose often 114 µM), without a hit: at the highest dose activity change, negative = inhibition, usual class: inhibitors; note: potency is the fitted concentration of half-maximal effect; % is set by controls: 0 for no effect and ±100 for the full control effect; nearly all actives have a fitted effect of over 65% in size
Target sequence (P39748 whole entry, looked up): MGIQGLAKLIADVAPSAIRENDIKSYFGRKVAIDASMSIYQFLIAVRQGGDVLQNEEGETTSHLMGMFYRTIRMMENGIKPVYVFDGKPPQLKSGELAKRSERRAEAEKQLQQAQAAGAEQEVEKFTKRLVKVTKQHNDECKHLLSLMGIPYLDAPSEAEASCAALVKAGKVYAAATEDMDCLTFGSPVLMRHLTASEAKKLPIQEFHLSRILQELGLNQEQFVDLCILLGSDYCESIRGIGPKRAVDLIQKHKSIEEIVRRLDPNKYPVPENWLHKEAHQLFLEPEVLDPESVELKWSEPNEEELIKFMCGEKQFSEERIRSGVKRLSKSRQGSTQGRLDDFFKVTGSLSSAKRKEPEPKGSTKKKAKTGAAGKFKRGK
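Concentration–response screening of FEN1 (10 nM): 15 min compound preincubation at room temperature, reaction started with 50 nM substrate and read at 0 and 15 min. Corrected, normalized data were fitted by a four-parameter Hill equation.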
Pol kappa inh-1 – qHTS for Inhibitors of Polymerase Kappa; DNA polymerase kappa (Homo sapiens), Q9UBT6; purified Pol kappa, fluorescent DNA synthesis assay, 10 min; Potency, µM (highest dose often 107 µM), without a hit: at the top dose activity, negative = inhibition, hits mostly inhibitors; actives 0.53% (n = 400,000); AID 588579, 2011; note: potency is the fitted concentration of half-maximal effect; % is set by controls: 0 for no effect and ±100 for the full control effect
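Fluorescent qHTS in 1536-well format: enzyme (10 nM) and compound sat 15 min at room temperature before 50 nM substrate (final) was added. Signal taken at 0 and 10 min; no-enzyme buffer wells were negative controls.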
POLI inh – qHTS for Inhibitors of Polymerase Iota | DNA polymerase iota (Homo sapiens), Q9UNA4 | Pol iota fluorescent replication assay, 10 min | Potency, µM (top dose mostly 115 µM), without a hit: at the highest dose activity, negative = inhibition, actives largely listed as inhibitors | actives 1% (n = 390,000); note: potency is the fitted concentration of half-maximal effect
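Fluorescent replication assay read twice, at 0 min and 10 min after adding 50 nM (final) substrate. Enzyme (10 nM) and compounds were first incubated 15 min at room temperature; enzyme-free buffer wells were negative controls.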
POLB inh – qHTS Assay for Inhibitors of DNA Polymerase Beta; P06746; Pol beta primer extension/strand displacement, fluorescence kinetic; Potency, µM (titrated, usually from 114 µM), without a hit: at the top dose activity change, negative = inhibition, usual class: inhibitors; actives 1.3% (n = 340,000); AID 485314, 2010; note: potency is the fitted concentration of half-maximal effect; % is set by controls: 0 for no effect and ±100 for the full control effect
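Pol beta (10 nM) was preincubated with compound for 15 min at room temperature. The reaction was then started with 50 nM substrate and read immediately and after a further 10 min at room temperature.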
WRN inhibitor – qHTS for Inhibitors of WRN Helicase | AID 651768, 2012 | Bifunctional 3'-5' exonuclease/ATP-dependent helicase WRN (Homo sapiens), Q14191 | Potency, µM (titrated, usually from 114 µM), for the others: at the top dose activity change, negative = inhibition, hits mostly inhibitors | actives 0.46% (n = 360,000) | WRN helicase unwinding, fluorescent forked duplex, kinetic; note: potency is the fitted concentration of half-maximal effect; % is set by controls: 0 for no effect and ±100 for the full control effect; nearly all actives have a fitted effect of over 55% in size
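Kinetic fluorescence helicase assay: unwinding of a quenched forked DNA duplex (100 nM final) with 2 mM ATP final raises red fluorescence (525/598 nm). Compounds sat 15 min at room temperature with 20 nM WRN beforehand.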
Pol iota confirm – qHTS for Inhibitors of Polymerase Iota: Confirmatory Assay for Cherry-picked Compounds. actives 77% (n = 1,500). Pol iota primer extension, TAMRA/BHQ fluorescence. shares compounds with Pol kappa inh-1. Potency, µM, most hits filed as inhibitors. AID 720496, 2013; note: potency is the fitted concentration of half-maximal effect
GALK inh confirm – Confirmation Assay for Inhibitors of Human Galactokinase (GALK) | shares compounds with Pol eta inh-1 | purified GALK, Kinase-Glo ATP depletion luminescence | Potency, µM (highest dose often 115 µM), for the others: top-dose activity, negative = inhibition, hits mostly inhibitors | actives 70% (n = 150)
Target sequence (P51570 whole entry, looked up): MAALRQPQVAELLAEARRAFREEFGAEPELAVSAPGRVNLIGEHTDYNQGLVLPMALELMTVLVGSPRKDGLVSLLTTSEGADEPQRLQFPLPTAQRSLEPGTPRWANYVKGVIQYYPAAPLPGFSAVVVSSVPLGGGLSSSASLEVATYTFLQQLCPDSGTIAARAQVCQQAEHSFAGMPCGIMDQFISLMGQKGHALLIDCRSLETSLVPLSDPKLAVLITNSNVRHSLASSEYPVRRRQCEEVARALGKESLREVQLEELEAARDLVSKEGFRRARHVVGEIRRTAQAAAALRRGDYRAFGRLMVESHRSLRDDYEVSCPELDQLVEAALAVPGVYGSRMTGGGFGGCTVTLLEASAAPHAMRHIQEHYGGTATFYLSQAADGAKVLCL
GALK redox cs – Confirmatory Assay for Inhibitors of Human Galactokinase (GALK): Phenol-HRP redox assay counterscreen. shares compounds with Pol eta inh-1. Phenol red-HRP H2O2 redox cycling, absorbance 600 nm. Potency, µM (doses to about 115 µM), for the others: at the top dose activity change, negative = H2O2 signal, hits mostly inhibitors. actives 40% (n = 150). AID 2035, 2009
HEK293 tox – Secondary Assay for Inhibitors of Human Galactokinase (GALK): HEK-293 Cell Viability Assay | shares compounds with Pol eta inh-1 | HEK-293 viability, ATP luminescence (CellTiter-Glo), 24/48 h | Potency, µM (series often up to 46.1 µM), for the others: at the top dose activity change, negative = cytotoxicity, hits mostly inhibitors | actives 10% (n = 170); note: potency is the fitted concentration of half-maximal effect; % is set by controls: 0 for no effect and ±100 for the full control effect
Pol kappa inh-2 – qHTS for Inhibitors of Polymerase Kappa: Confirmatory Assay for Cherry-picked Compounds | Potency, µM, most hits filed as inhibitors | purified Pol-kappa, fluorescent strand-displacement substrate | shares compounds with Pol eta inh-1 | AID 720501, 2013 | actives 76% (n = 920); note: potency is the fitted concentration of half-maximal effect
Pol eta inh-2 – qHTS for Inhibitors of Polymerase Eta: Confirmatory Assay for Cherry-picked Compounds. AID 720502, 2013. shares compounds with Pol eta inh-1. Potency, µM, most hits filed as inhibitors. Pol eta primer extension, TAMRA/BHQ fluorescence, 10 min. actives 64% (n = 2,600); note: potency is the fitted concentration of half-maximal effect
* = called active by the depositor; ? = inconclusive; . = no result shown; [ ] = dose if it differs, or a comment. Most compounds without a hit are left out; they make up all but 2.4% or so of the library. Calls come from the whole dose curve; as a rule, active = well fitted curve in the direction sought with a large enough effect; inconclusive = small, poorly fitted or top-dose-only effect, or another doubt; inactive = no such curve, though single readings can be large; an effect the other way counts as inactive or inconclusive.

SMILES	Pol eta inh-1	FEN1 inh	Pol kappa inh-1	POLI inh	POLB inh	WRN inhibitor	Pol iota confirm	Pol eta inh-2	others
CCOC(=O)C1=C(C)N(C[C@@H]2CC[C@@H](Cc3ccc(-c4ccccc4)cc3)O2)C(=O)NC1c1ccc(SCc2ccco2)c([N+](=O)[O-])c1 (some centres undefined)	12.6µM*	-24.1%	?	?	.	?	59.7*	47.8*	Pol kappa inh-2=16.8*
CCOc1ccc(N2CC(c3nc4ccccc4n3CCCOc3ccc(OC)cc3)CC2=O)cc1 (centres undefined)	-28.5%	-15.3%	0.0%	0.2%	15.6%	.	.	.
O=C1NN(c2ccccc2)C(=O)/C1=C/c1ccc(Sc2ccc(Cl)cc2)o1	.	-16.3%	50.1µM*	7.94µM*	?	?	?	30.1*
C=C(C)C(=O)Nc1cccc(C2=NOC3(C2)C[C@H](C(N)=O)N(C(=O)c2ccccc2C(=O)c2ccccc2)C3)c1 (some centres undefined)	5.62µM*	-3.8%	?	44.7µM*	8.91µM*	?	47.4*	19*
Cc1ccccc1NCC(=O)N=Nc1c(O)[nH]c2ccc([N+](=O)[O-])cc12	-9.0%	-2.5%	-28.6%	43.8%	9.2%	-6.9%	.	.
COc1ccc(Cl)c(Cn2cnc3c(cnn3C(C)(C)C)c2=O)c1	.	-1.5%	-18.6%	5.2%	.	.	.	.
C=CCNC(=O)c1ccc(Cn2c(=S)[nH]c3cc4c(cc3c2=O)OCO4)cc1	?	?	79.4µM*	20µM*	-14.1%	?	67*	.	Pol kappa inh-2=47.4*
CCOC(=O)N/N=C\c1ccc(-c2cccc(C(F)(F)F)c2)o1	-9.0%	-12.3%	2.2%	9.0%	29.4%	-23.0%	.	.
O=C(CCCN1C(=O)/C(=C\c2ccccc2)SC1=S)N1CCOCC1	-5.1%	-14.6%	-16.1%	10.3%	.	-35.3%	.	.
Cc1cc(C(=O)O)ccc1-c1ccc(/C=C2\NC(=O)N(Cc3ccc(F)cc3)C2=O)o1	7.08µM*	?	28.2µM*	?	?	?	16.8*	16.9*
COc1cc(C=c2c3ccccc3n3c2cc(-c2ccccc2)[n+]3C)cc(OC)c1OC	-12.1%	?	-6.0%	?	.	-1.0%[11.6 µM]	.	.
COc1cc(C(c2c(C(=O)O)[nH]c3ccccc23)c2c(C(=O)O)[nH]c3ccccc23)ccc1OCc1ccccc1	50.1µM*	-6.2%	?	-26.5%	44.7µM*	-15.9%[11.6 µM]	?	?
O=C1C=C(N2CCOCC2)c2ccccc2C1=O	5.62µM*	-18.4%	-8.0%	1.78µM*	-10.9%	-19.1%	16.8*	7.57*	GALK inh confirm=8.41µM*;GALK redox cs=4.73µM*;HEK293 tox=14.1µM*
Cc1ccc(NC(=O)Nc2cccs2)c(C)c1	-13.5%	-5.2%	2.1%	10.0%	8.5%	.	.	.
COc1ccc(NC(=O)CN(C)C(=O)c2cccc(-n3cccc3)c2)cc1	11.2µM*	-12.1%	44.7µM*	12.6µM*	.	44.7µM*	29.9*	67.5*
O=C(CSc1nnc(SCc2ccccc2)s1)N/N=C/C=C/c1ccco1	2.82µM*	?	25.1µM*	14.1µM*	10µM*	39.8µM*	15*	19*	Pol kappa inh-2=15*
CC(=Cc1ccccc1)C=C1SC(=S)N(CCCC(=O)Nc2ccc(C(=O)O)cc2)C1=O	.	.	.	.	.	-13.0%[57.1 µM]	.	.
CC(=O)c1ccc(Nc2nc3c(S(=O)(=O)c4ccccc4)nnn3c3ccc(Cl)cc23)cc1	-12.6%	-9.0%	0.3%	-1.4%	-0.5%	.	.	.
COc1cccc(N2CCN(Cc3cc(=O)oc4cc(C)ccc34)CC2)c1	1.9%	-3.7%	-4.4%	26.0%	40.6%	.	.	.
CCc1ccc(S(=O)(=O)/N=C2\C=C(Nc3ccc(C(=O)O)cc3)C(=O)c3ccccc32)cc1	28.2µM*	-31.2%	-8.0%	11.2µM*	-29.9%	-18.2%[11.6 µM]	18.9*	21.3*	GALK inh confirm=?;GALK redox cs=11.9µM*;HEK293 tox=11.2µM*;Pol kappa inh-2=?
O=C(O)c1ccc2c(c1)C1C=CCC1C(c1ccncc1)N2 (centres undefined)	?	13.5%	-31.4%	50.0%	?	5.2%	.	.
CN(C)c1ccc(/C=C2\C=Cc3cc([N+](=O)[O-])ccc32)cc1	.	1.0%	-21.3%	-6.1%	.	.	.	.
O=C(Cn1cc(SCc2cccc(F)c2)c2ccccc21)N1CCCC1	2.8%	-21.1%	-8.4%	1.3%	22.5%	.	.	.
CC1=CC(=O)C=C/C1=C(/c1ccc(O)cc1C)c1ccccc1S(=O)(=O)O	0.6%	14.3%	0.0%	-10.0%	.	-13.3%	.	.
Cc1ccc(S(=O)(=O)/N=C2\C=C(Nc3cccc(C(=O)O)c3)C(=O)c3ccccc32)cc1	31.6µM*	?	2.5%	3.98µM*	?	8.3%	75.2*	47.8*
CCCCN(CC)C(=O)Cn1cc2c(n1)-c1c(oc(C(=O)N3CCCC3)c1C)CC2	-12.3%	1.1%	-13.8%	19.6%	-13.9%	.	.	.
COc1ccc(CC(N)C(=O)N[C@H]2[C@@H](O)[C@H](n3cnc4c(N(C)C)ncnc43)O[C@@H]2CO)cc1 (some centres undefined)	.	.	-13.2%[60.1 µM]	.	.	.	.	.
